Assay results reported in the OligoGym collection.

Target: FMNL2
Experiment: pooled miR-30 sensor sort-seq; sequence = guide strand
Conditions: shRNA
Also: reference of the scale not given here.

Point of comparison: TAGCTTTACATATTTCATCAGC, sensor-assay potency score (higher = more potent) -0.662. Against it:
- TTCTTCTTTTTCTTTGACCATT — lower, -1.21
- TTCCATGAGAGCTTGTTCCTGC — higher, 0.908
- TAATTCTGCAATTAACTCTTGC — higher, -0.103
- TTATCTTTAACTTGTCGTCTTC — higher, 0.239
- TTCTGCAATTAACTCTTGCTGC — higher, -0.158
- TTGAGTATTTGCATCTTTGTAG — higher, 0.305
- TACAATATTAATAAACTGCATA — lower, -0.855
- TAGACTGTCTTTGAATTGCTTC — higher, 0.088
- TTATATGCTTTCACAAACCGGA — higher, -0.533
- TTTCTCTAGCTCATGAATCTTT — higher, -0.357
- TTATAGAGACAGATGCTGCTAT — higher, 0.344
